The values below come from PubChem BioAssay (NCI).

This is part of a sample that, as a whole, favours compounds with a hit. Of some 83,000 tested, about 20% had one in any assay.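 Interpretation: 100, growth as untreated; towards 0, rising growth inhibition; 0, no net growth; 0 to -100, cell death. Compounds scoring below 10 were considered active.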 Unmarked numbers belong to inactive results. The source made the active and inactive calls.

This assay deals with HL-60(TB) leukemia. As to the kind of experiment: NCI-60 one-dose screen, 48 h (100 = growth as untreated, 0 = no growth, -100 = all killed). The conditions noted are these: 10 µM unless noted.
As for `N#Cc1c(-c2ccccc2)cc(-c2ccccc2)n(CCCCCCC(=O)O)c1=O`, the growth was 105%.
The value for `COc1ccc(-c2c(N)n[nH]c2-c2ccccc2O)cc1OC` was 110%.
On to `Nc1nc(Nc2ccccc2SSc2ccccc2Nc2nc(N)nc(-c3ccc(I)cc3)n2)nc(-c2ccc(I)cc2)n1`, for which the growth is 83.1%.
With `OCCCc1ccccc1` the figure was 99%; with `Brc1ccc(Nc2nc3ccccc3nc2Nc2ccc(Br)cc2)cc1`, -12.3% (active); with `COc1cc(C2C=C(c3ccc(C)cc3)Nc3nc(SC)[nH]c(=O)c32)ccc1Oc1ccnc2cc(Cl)ccc12` (stereo not drawn), 104%.
For `COc1ccc2nc(-c3ccc(-n4cncc4-c4ccc(OC)c(N)c4)cc3)sc2c1`, the growth is 80.7%.
With `COc1cccc(CCC(=O)c2cc3c(N)c(C(=O)Nc4ccccc4)sc3nc2C)c1` the figure was 6.59% (active); with `O=C(Nc1ccccc1O)c1ccc(-c2ccc(Cl)cc2Cl)o1`, 83.7%; with `COc1ccccc1-n1c(SCc2cc(OC)c(OC)c(OC)c2)nc2ccc(Cl)cc2c1=O`, -19.6% (active).
In the case of `CCCc1nc(C(C)(C)O)c(C(=O)O)n1Cc1ccc(-c2ccccc2-c2nn[nH]n2)cc1`, the growth was 107%.
Take `CCN(CC)CCCC(C)N/C(c1cccc(OC)c1)=c1\c(=O)[nH]n(-c2c3ccccc3nc3ccccc23)c(=O)\c1=C(/NC(C)CCCN(CC)CC)c1cccc(OC)c1` (stereo not drawn): the growth was -43.5% (active).
For `CO[C@@H]1[C@H](N(C)C(=O)c2ccccc2)C[C@@H]2O[C@]1(C)n1c3ccccc3c3c4c(c5c6ccccc6n2c5c31)C(=O)NC4=O`, the growth is 78.9%.
